Experimental data reported in the supplement of paper PMC10849652.
About 8,800 targets were measured; listed, in parts, are those with a hit and a random draw of the rest. About 0.5% of all pairs of compound and target were hits. Values without a mark were called inactive.

What follows are targets tested with CN1CCC(CNc2ccc3ncc(-c4cccc(OC(F)(F)F)c4)n3n2)CC1 (assay: log2 fold change, soluble protein after heating vs DMSO (PISA); higher = thermal stabilisation; K562 lysate, 10 uM; active = over 0.2 and 3.5 SD of the protein, either way, in both replicates (recomputed)).
Outline: (§1)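 A 30 min treatment with 10 μM compound was applied to crude K562 extract at 1 mg/mL protein in PBS pH 7.4 with 1 mM MgCl2. Heating for 3 min spanned 48°C-58°C, after which aliquots were pooled, adjusted to 0.5% NP-40 at 4°C and spun at 21,000xg for 90 min. TMTpro 16plex LC-MS/MS of the supernatant, with channel sums equalised, gave values recorded as log-two fold change in thermal stability against solvent controls, from duplicates.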

UniProt O95644, sequence (O95644 whole entry, looked up): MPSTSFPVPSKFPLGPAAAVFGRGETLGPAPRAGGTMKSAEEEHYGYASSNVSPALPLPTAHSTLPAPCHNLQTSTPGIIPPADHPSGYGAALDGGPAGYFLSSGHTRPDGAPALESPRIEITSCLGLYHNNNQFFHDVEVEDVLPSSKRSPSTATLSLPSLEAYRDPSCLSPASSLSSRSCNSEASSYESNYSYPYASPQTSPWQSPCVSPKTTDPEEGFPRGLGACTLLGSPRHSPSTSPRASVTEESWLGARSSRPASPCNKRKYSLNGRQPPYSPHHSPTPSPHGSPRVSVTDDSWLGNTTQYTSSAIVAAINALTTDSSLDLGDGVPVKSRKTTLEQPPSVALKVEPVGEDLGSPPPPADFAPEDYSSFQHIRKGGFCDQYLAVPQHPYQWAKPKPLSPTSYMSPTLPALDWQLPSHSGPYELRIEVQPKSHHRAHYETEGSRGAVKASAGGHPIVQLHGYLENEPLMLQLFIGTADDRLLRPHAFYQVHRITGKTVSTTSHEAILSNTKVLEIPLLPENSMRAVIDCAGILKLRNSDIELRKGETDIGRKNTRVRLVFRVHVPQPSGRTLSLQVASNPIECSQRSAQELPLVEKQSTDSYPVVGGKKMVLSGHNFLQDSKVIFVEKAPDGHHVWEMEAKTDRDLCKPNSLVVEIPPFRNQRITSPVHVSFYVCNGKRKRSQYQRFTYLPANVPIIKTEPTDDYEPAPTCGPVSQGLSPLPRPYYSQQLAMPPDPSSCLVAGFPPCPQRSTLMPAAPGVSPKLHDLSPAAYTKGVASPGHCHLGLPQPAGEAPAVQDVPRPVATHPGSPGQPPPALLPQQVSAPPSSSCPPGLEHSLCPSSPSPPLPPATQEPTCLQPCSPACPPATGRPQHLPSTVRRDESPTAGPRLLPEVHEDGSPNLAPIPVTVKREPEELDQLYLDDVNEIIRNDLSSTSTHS
UniProt Q96IV0, sequence (Q96IV0 whole entry, looked up): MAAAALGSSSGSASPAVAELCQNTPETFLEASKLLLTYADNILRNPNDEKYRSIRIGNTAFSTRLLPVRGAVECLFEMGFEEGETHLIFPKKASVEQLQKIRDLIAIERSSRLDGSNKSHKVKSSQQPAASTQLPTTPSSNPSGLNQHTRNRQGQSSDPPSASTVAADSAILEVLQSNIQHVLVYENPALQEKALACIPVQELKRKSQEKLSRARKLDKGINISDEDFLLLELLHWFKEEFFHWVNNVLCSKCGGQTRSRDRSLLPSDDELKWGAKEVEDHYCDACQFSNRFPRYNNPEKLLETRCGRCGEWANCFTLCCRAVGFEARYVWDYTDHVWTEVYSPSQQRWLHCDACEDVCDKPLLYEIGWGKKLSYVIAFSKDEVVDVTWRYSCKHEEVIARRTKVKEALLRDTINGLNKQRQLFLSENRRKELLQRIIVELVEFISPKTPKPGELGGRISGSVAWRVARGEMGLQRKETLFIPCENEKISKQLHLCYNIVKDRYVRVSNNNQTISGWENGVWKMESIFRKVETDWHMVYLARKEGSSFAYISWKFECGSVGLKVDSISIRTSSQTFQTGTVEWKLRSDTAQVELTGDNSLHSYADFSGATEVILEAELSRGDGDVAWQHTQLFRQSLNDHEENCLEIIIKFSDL
UniProt O75376, sequence (O75376 whole entry, looked up): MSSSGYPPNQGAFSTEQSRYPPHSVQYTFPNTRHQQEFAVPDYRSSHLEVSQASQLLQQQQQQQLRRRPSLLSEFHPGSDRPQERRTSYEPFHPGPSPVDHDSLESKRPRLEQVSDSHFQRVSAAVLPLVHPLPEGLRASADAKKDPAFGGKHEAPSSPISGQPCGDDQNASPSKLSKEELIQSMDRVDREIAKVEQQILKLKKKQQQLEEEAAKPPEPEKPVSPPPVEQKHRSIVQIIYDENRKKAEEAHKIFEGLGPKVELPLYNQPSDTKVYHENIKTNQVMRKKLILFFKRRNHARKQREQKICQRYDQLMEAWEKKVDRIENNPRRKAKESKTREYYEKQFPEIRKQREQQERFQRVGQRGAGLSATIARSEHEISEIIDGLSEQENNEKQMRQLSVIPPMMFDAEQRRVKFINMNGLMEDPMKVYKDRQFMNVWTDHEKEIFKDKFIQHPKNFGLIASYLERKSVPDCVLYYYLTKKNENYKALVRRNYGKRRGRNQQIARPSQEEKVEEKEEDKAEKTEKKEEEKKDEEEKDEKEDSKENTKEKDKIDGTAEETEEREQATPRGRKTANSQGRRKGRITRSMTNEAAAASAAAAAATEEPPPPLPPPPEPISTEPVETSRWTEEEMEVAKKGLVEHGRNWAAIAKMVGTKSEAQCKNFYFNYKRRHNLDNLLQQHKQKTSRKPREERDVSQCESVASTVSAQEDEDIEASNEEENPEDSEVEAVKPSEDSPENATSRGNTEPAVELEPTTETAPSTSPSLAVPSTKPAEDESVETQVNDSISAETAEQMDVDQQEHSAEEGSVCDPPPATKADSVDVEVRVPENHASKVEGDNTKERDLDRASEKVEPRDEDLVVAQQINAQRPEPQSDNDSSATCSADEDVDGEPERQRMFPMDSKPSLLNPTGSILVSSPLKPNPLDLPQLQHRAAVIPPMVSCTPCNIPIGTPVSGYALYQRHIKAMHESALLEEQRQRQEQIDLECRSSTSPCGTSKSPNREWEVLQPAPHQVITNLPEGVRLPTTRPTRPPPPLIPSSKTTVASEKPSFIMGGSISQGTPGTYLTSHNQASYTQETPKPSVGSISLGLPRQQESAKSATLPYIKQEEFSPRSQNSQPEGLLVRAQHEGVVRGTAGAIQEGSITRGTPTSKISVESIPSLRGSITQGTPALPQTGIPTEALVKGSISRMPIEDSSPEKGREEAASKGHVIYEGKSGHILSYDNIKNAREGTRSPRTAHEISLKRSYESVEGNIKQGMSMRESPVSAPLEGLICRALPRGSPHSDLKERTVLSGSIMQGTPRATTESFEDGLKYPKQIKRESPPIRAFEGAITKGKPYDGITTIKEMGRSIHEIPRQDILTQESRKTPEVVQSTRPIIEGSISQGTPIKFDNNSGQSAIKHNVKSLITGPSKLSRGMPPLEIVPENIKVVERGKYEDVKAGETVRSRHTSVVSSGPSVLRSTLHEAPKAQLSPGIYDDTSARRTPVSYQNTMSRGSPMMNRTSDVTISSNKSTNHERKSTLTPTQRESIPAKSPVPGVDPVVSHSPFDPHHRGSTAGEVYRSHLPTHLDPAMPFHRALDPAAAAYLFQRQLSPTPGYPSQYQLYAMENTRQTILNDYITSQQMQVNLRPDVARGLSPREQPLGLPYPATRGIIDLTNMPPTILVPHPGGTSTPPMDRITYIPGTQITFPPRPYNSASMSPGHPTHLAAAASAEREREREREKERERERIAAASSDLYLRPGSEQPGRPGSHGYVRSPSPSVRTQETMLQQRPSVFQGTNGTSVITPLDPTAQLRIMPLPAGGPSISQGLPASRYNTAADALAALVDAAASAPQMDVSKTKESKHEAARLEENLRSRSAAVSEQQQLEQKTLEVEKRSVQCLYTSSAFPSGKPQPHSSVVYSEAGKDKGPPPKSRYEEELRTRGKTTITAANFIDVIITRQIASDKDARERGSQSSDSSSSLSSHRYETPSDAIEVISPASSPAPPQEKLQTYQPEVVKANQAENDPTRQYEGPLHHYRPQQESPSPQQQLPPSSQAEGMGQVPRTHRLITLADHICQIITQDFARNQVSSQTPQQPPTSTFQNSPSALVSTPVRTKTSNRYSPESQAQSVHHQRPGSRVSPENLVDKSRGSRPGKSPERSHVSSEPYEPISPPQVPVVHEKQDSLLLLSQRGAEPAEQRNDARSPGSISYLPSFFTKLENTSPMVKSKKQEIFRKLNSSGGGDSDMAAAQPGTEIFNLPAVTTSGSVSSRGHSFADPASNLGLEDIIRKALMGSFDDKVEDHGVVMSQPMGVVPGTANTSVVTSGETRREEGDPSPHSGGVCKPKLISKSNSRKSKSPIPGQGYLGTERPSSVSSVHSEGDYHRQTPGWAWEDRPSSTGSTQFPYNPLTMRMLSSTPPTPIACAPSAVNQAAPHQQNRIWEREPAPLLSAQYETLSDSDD
UniProt Q9BTX1, sequence (Q9BTX1 whole entry, looked up): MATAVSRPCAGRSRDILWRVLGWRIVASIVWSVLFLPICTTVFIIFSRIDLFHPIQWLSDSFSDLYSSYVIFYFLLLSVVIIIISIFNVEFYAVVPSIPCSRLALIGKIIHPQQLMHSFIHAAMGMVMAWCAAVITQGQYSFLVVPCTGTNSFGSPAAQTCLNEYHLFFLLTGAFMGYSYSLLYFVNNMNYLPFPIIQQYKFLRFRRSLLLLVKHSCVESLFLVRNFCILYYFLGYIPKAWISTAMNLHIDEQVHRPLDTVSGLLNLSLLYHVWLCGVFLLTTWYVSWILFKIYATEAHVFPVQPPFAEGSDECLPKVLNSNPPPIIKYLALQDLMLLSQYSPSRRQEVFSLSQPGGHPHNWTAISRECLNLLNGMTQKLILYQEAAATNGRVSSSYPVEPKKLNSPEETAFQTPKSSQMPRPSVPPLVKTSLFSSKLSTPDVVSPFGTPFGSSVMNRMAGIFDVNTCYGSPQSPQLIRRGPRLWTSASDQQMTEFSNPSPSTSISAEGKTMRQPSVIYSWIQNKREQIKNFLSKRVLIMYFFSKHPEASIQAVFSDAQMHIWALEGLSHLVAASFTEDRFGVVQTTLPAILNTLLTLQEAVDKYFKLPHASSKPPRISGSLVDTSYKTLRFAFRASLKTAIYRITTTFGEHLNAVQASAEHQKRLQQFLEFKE
UniProt Q9BPZ3, sequence (Q9BPZ3 whole entry, looked up): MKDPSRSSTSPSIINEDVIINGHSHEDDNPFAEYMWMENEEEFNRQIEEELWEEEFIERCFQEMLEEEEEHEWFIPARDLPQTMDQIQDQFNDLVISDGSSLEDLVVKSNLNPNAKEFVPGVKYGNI
UniProt Q9BRA0, sequence (Q9BRA0 whole entry, looked up): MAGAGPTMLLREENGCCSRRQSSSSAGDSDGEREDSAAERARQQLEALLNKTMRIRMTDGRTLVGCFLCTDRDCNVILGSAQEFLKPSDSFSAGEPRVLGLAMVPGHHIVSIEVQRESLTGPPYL

Target | log2 fold change
MRPL53 (UniProt Q96EL3) | -0.019
NEBL isoform 2 (UniProt O76041) | 0.084
PAIP2 (UniProt Q9BPZ3) | -0.001
NEK9 (UniProt Q8TD19) | 0.048
PARG (UniProt Q86W56) | -0.032
NGLY1 (UniProt Q96IV0) | -0.02
NOSIP (UniProt Q9Y314) | 0.016
NEXN (UniProt Q0ZGT2) | 0.209
NEBL (UniProt O76041) | -0.002
MTHFD1L (UniProt B7ZM99) | -0.056
PANK1 (UniProt Q8TE04) | -0.253
NUDT5 (UniProt Q9UKK9) | 0.27 (active)
NSL1 (UniProt Q96IY1) | 0.047
MYO1D (UniProt O94832) | -0.035
NCK1 (UniProt P16333) | -0.05
OGT (UniProt O15294) | -0.021
NCOR1 (UniProt O75376) | -0.033
NDUFAF5 (UniProt Q5TEU4) | 0.035

Target | log2 fold change
MSI2 (UniProt Q96DH6) | 0.002
NAA38 isoform 2 (UniProt Q9BRA0) | 0.201
OSBPL3 isoform 2 (UniProt Q9H4L5) | -0.068
OLA1 (UniProt Q9NTK5) | 0.035
MRPS12 (UniProt O15235) | 0.001
NFIC (UniProt P08651) | 0.055
NPTN (UniProt Q9Y639) | 0.052
OTC (UniProt P00480) | 0.371
NDC1 (UniProt Q9BTX1) | 0.155
NNT (UniProt Q13423) | -0.004
NUP160 (UniProt Q12769) | -0.058
NFATC1 (UniProt O95644) | 0.064
MTMR6 (UniProt Q9Y217) | -0.08
NARS2 (UniProt Q96I59) | 0.027
NSA2 (UniProt O95478) | -0.221
PAN2 isoform 2 (UniProt Q504Q3) | -0.04
NIPBL (UniProt Q6KC79) | -0.042

What follows are targets tested with CN1CCN(CCOc2cc(OC3CCOCC3)c3c(Nc4c(Cl)ccc5c4OCO5)ncnc3c2)CC1 [saracatinib] in the same assay as above.
Outline: as §1

Target | log2 fold change
MRPL53 (UniProt Q96EL3) | -0.003
NEBL isoform 2 (UniProt O76041) | 0.023
PAIP2 (UniProt Q9BPZ3) | -0.081
NEK9 (UniProt Q8TD19) | 0.035
PARG (UniProt Q86W56) | 0.006
NGLY1 (UniProt Q96IV0) | 0.013
NOSIP (UniProt Q9Y314) | 0.008
NEXN (UniProt Q0ZGT2) | 0.026
NEBL (UniProt O76041) | -0.035
MTHFD1L (UniProt B7ZM99) | 0.004
PANK1 (UniProt Q8TE04) | 0
NUDT5 (UniProt Q9UKK9) | -0.022
NSL1 (UniProt Q96IY1) | 0.012
MYO1D (UniProt O94832) | -0.001
NCK1 (UniProt P16333) | 0.015
OGT (UniProt O15294) | 0.011
NCOR1 (UniProt O75376) | 0.006
NDUFAF5 (UniProt Q5TEU4) | 0.179

Target | log2 fold change
MSI2 (UniProt Q96DH6) | -0.015
NAA38 isoform 2 (UniProt Q9BRA0) | 0.042
OSBPL3 isoform 2 (UniProt Q9H4L5) | 0.04
OLA1 (UniProt Q9NTK5) | -0.003
MRPS12 (UniProt O15235) | 0.016
NFIC (UniProt P08651) | 0.049
NPTN (UniProt Q9Y639) | 0.02
OTC (UniProt P00480) | 0.012
NDC1 (UniProt Q9BTX1) | 0.032
NNT (UniProt Q13423) | -0.025
NUP160 (UniProt Q12769) | 0.043
NFATC1 (UniProt O95644) | 0.042
MTMR6 (UniProt Q9Y217) | 0.024
NARS2 (UniProt Q96I59) | 0.001
NSA2 (UniProt O95478) | -0.084
PAN2 isoform 2 (UniProt Q504Q3) | -0.021
NIPBL (UniProt Q6KC79) | -0.001

Each target was assayed with CN1CCN(c2nc(C3=C(c4c[nH]c5ccccc45)C(=O)NC3=O)c3ccccc3n2)CC1 [sotrastaurin] in the same assay as above.
Outline: as §1

Target | log2 fold change
MRPL53 (UniProt Q96EL3) | -0.021
NEBL isoform 2 (UniProt O76041) | -0.039
PAIP2 (UniProt Q9BPZ3) | -0.073
NEK9 (UniProt Q8TD19) | -0.016
PARG (UniProt Q86W56) | 0.02
NGLY1 (UniProt Q96IV0) | 0.024
NOSIP (UniProt Q9Y314) | -0.014
NEBL (UniProt O76041) | 0.085
MTHFD1L (UniProt B7ZM99) | 0.036
PANK1 (UniProt Q8TE04) | 0.052
NUDT5 (UniProt Q9UKK9) | 0.034
NSL1 (UniProt Q96IY1) | 0.005
MYO1D (UniProt O94832) | 0.041
NCK1 (UniProt P16333) | 0.014
OGT (UniProt O15294) | 0.018
NCOR1 (UniProt O75376) | 0.006
NDUFAF5 (UniProt Q5TEU4) | 0

Target | log2 fold change
MSI2 (UniProt Q96DH6) | -0.002
NAA38 isoform 2 (UniProt Q9BRA0) | -0.079
OSBPL3 isoform 2 (UniProt Q9H4L5) | 0.018
OLA1 (UniProt Q9NTK5) | 0.026
MRPS12 (UniProt O15235) | 0.028
NFIC (UniProt P08651) | -0.01
NPTN (UniProt Q9Y639) | -0.016
OTC (UniProt P00480) | 0.282
NDC1 (UniProt Q9BTX1) | 0.011
NNT (UniProt Q13423) | -0.024
NUP160 (UniProt Q12769) | -0.01
NFATC1 (UniProt O95644) | 0
MTMR6 (UniProt Q9Y217) | 0.087
NARS2 (UniProt Q96I59) | -0.024
PAN2 isoform 2 (UniProt Q504Q3) | 0.018
NIPBL (UniProt Q6KC79) | 0.004
